Reference: PubChem BioAssay AID1159580 (chemical genetic matrix, 2015)
Among all 5,500 compounds or so, about 2,000 (36%) were called active. Not shown: some 18% with an inconclusive outcome. No stated cut-off is given here; in the data, active means normalized growth mostly below about 0.91 (no sharp cut-off); inconclusive means no clear call, values can overlap the other calls; inactive means mostly above about 0.92. Some of the results follow.

Experiment: chemical genetic growth profiling, strain panel (AID 1159580);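 further: tested at 20 µM; growth read once vehicle control cultures reached saturation at 30 °C; 1 = growth at the plate median or of vehicle wells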
Conditions: S. cerevisiae deletion strains, growth OD

Measured: normalized growth

N[C@H](CCCCCP(=O)(O)O)C(=O)O
inactive: locus YAL013W, strain DEP1, stronger effect = lower value 0.989 | locus YAL040C, strain CLN3, stronger effect = lower value 1.06 | locus YCL061C, strain MRC1 (second series), stronger effect = lower value 1.01 | locus YER002W, strain NOP16, stronger effect = lower value 1 | locus YGR078C, strain PAC10, stronger effect = lower value 1 | locus YJR075W, strain HOC1, stronger effect = lower value 1.01 | locus YMR263W, strain SAP30, stronger effect = lower value 1.01 | locus YNL128W, strain TEP1, stronger effect = lower value 0.987 | locus YNL153C, strain GIM3, stronger effect = lower value 1.02 | locus YNL175C, strain NOP13, stronger effect = lower value 0.994 | locus YNL197C, strain WHI3, stronger effect = lower value 0.968 | locus YNL224C, strain SQS1, stronger effect = lower value 1 | locus YOR083W, strain WHI5 (second series), stronger effect = lower value 0.964 | locus YPL055C, strain LGE1, stronger effect = lower value 0.997 | locus YPL241C, strain CIN2, stronger effect = lower value 1
